Bioassay records deposited in PubChem by several laboratories.
RecA splice inh: inhibitors of M. tuberculosis RecA intein splicing | P9WHJ3 | cell-free RecA intein splicing, fluorescence | inhibition, % (test concentration not listed) | 290,000 compounds, 0.75% hits; in the data active = inhibition above about 30%; inconclusive = no clear call, values can overlap the other calls;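 also: 0% = vehicle wells and 100% = reference inhibitor control wells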
Target sequence (P9WHJ3 whole entry, looked up, canonical isoform): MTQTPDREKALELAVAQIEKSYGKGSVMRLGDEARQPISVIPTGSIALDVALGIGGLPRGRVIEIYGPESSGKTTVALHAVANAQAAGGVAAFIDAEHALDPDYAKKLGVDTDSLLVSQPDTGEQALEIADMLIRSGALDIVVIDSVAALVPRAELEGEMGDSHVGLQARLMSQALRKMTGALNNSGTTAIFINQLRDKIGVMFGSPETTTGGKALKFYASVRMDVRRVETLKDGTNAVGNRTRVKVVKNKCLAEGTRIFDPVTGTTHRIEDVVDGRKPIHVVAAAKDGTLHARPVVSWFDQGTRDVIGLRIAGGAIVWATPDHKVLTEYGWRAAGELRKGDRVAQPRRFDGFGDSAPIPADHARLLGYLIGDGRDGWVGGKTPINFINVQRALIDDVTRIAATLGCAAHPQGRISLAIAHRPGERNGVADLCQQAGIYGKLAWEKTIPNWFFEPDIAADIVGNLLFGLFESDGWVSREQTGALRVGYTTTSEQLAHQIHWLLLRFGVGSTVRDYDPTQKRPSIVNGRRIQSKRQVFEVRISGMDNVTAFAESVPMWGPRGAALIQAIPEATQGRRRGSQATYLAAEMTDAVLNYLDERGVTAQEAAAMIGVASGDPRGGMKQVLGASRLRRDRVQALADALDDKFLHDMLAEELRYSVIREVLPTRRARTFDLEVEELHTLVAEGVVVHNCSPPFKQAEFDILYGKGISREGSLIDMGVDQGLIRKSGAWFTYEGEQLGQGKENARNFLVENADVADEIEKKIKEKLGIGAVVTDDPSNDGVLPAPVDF
FBA Mtb inh: Mtb fructose-bisphosphate aldolase inhibition. purified M. tuberculosis FBA, fluorescence read-out. inhibition, % at 1 µM. 360,000 compounds, 2.3% hits;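 also: 0% = vehicle and 100% = reference inhibitor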
CCHFV vOTU inh: CCHFV vOTU protease inhibition. AID 651958. inhibition, % at 11.5 µM. Pep-AMC fluorescence. 370,000 compounds, 0.55% hits; in the data active = inhibition above about 30%; also: 0% = vehicle wells with enzyme and 100% = no enzyme wells
GDH-TPI counter-1: inhibits GDH-TPI coupling enzymes, artifact for Mtb FBA screen; GDH-TPI coupled enzyme counterscreen, NADH absorbance; inhibition, % at 4.8 µM; 360,000 compounds, 1.2% hits; in the data active = inhibition above about 30%;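 also: 0% = DMSO wells and 100% = wells lacking the enzyme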
Mtb bLac sens: beta-lactam sensitization of Mtb H37Rv; 330,000 compounds, 0.27% hits; M. tuberculosis H37Rv growth with meropenem, percent inhibition; inhibition, % at 25 µM; AID 434955; call rule not given here;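 also: growth measured after seven days incubation then overnight dye step; 0% = bacteria only wells and 100% = bacteria with antibiotic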
Mtb FBA inh conf: confirmation of M. tuberculosis fructose-bisphosphate aldolase inhibitors; inhibition, % at 1 µM; 5,600 compounds, 78% hits; AID 651616; shares compounds with FBA Mtb inh; purified M. tuberculosis FBA, fluorescence read-out;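 also: 0% = vehicle wells and 100% = reference inhibitor wells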
GDH-TPI counter-2: inhibits GDH-TPI coupling enzymes, flagging Mtb FBA hits. 5,600 compounds, 81% hits. shares compounds with FBA Mtb inh. inhibition, % at 1 µM. GDH-TPI coupled enzyme counterscreen, fluorescence; in the data active = inhibition above about 10%
Starred values were filed as active, the others as inactive; i = inactive; ? = inconclusive; nt = no result given; + = active, no number. This is a sample that favours compounds with a hit; in the whole collection about 4.2% have one here. Rule as the data show it, unless noted: active = inhibition above about 27%; inactive = the rest.

SMILES	RecA splice inh	FBA Mtb inh	CCHFV vOTU inh	GDH-TPI counter-1	Mtb bLac sens	Mtb FBA inh conf	GDH-TPI counter-2
Cc1ccc(S(=O)(=O)N(C)C)cc1NC(=S)Nc1cccc2ccccc12	9	34*	-1	-3	-3	+	194*
COc1ccc(Nc2oc(-c3ccc(F)cc3)nc2C#N)cc1	-1	2	-6	6	-4	nt	nt
CC(C)C[C@H]1CN([C@@H](Cc2ccc(O)cc2)CN2CCC[C@@H]2CN2C(=S)NC[C@@H]2Cc2ccccc2)C(=S)N1CC1CCCCCC1	nt	-4	9	nt	nt	nt	nt
COc1ccccc1-c1oc2ccccc2c1C#CC(C)(C)O	nt	55*	-1	14	?	+	+
O=C(N/N=C/c1cccc(O)c1)c1ccc(-n2cnnn2)cc1	nt	1	2	13	nt	nt	nt
CCCCc1cc(=O)oc2cc(C)cc(OC(C)C(=O)NCc3ccncc3)c12 (stereo unspecified)	9	42*	-20	1	-5	109*	76*
CS(=O)(=O)Nc1ccc(C2=NN(C(=O)c3ccco3)C(c3ccccc3)C2)cc1 (stereo unspecified)	4	2	-5	26	3	nt	nt
CCCCCC(=O)Nc1c(-c2ccc(OC)cc2)c(=O)c2ccccc2n1C	0	28*	-11	21	?	128*	104*
Fc1ccccc1Cn1ccc2ccc(-c3ccc4ccn(Cc5ccccc5)c4c3)cc21	nt	nt	4	nt	nt	nt	nt
O=S(=O)(Cc1ccccc1)N1CCN(C2Cc3ccccc3C2)CC1	1	29*	-8	9	0	+	+
CCc1ccccc1NC(=O)COc1ccc2oc(-c3ccc(OC)cc3)cc(=O)c2c1	-1	35*	-3	21	2	75*	52*
CCOc1ccc(NC(=O)c2ccc(CC)s2)c([N+](=O)[O-])c1	-5	-4	7	7	-2	nt	nt
Cc1ccc(NC(=O)Cc2nc(-c3c[nH]c(C(=O)N4CCCC4)c3)cs2)c(C)c1	nt	-2	9	-8	-1	nt	nt
O=C1N(c2ccccc2)CC2CC(c3ccccc3)N3CCCC123 (stereo unspecified)	nt	nt	-4	nt	nt	nt	nt
CCCCCN1CCCCC(NC(=O)c2cccc(F)c2)C1=O (stereo unspecified)	nt	nt	3	nt	nt	nt	nt
Cc1ccc(-c2nc(C#N)c(NCc3ccco3)o2)cc1	2	92*	-11	11	38	54*	41*
O=c1nc(-c2ccccc2)n(-c2ccc(Cl)cc2)[nH]1	-2	28*	-1	-2	2	128*	105*
CC(C)=CC(=O)O[C@@H]1Cc2cc3ccc(=O)oc3cc2OC1(C)C	nt	34*	-10	19	3	+	+
CCOc1ccc(-c2nc3n(c(=O)c2C#N)CCS3)cc1	-2	32*	-15	16	4	71*	62*
O=C(O)CCNc1ccc(NCCC(=O)O)c2c1C(=O)c1ccccc1C2=O	17	90*	8	24	-3	4	3
O=c1[nH]c2cc3c(cc2cc1CN(CCN1CCOCC1)C(=S)NCC1CCCO1)OCO3 (stereo unspecified)	-4	34*	-27	16	13	124*	125*
CCCCOCCCNC(=O)C[C@H]1C[C@@]2(C(=O)OC)C(=C[C@H](COCc3ccccc3)O[C@@H]2C)N(Cc2ccco2)C1=O	nt	nt	8	nt	nt	nt	nt
Cc1nc2c(C)cccc2cc1C(=O)N/N=C/c1ccc(C(=O)O)cc1	10	-2	2	5	9	nt	nt
CC(=O)OC(C)(C)C1Cc2cc3ccc(=O)oc3cc2O1 (stereo unspecified)	1	104*	-115	10	-1	0	-2
Cc1cc(OC(C)C(=O)NCc2ccncc2)c2c(C)c(C)c(=O)oc2c1 (stereo unspecified)	-1	103*	-8	7	-7	57*	49*
SMILES	RecA splice inh	FBA Mtb inh	CCHFV vOTU inh	GDH-TPI counter-1	Mtb bLac sens	Mtb FBA inh conf	GDH-TPI counter-2
O=c1[nH]c2cc3c(cc2cc1C(c1nnnn1CC1CCCO1)N1CCCC1)OCO3 (stereo unspecified)	-8	29*	-57	21	-5	+	+
S=C(c1ccc(-c2ccc(Br)cc2)o1)N1CCCCC1	7	59*	-10	0	99	7	-2
COC(=O)[C@H](C(C)C)N(CCc1cn(Cc2ccc(C)cc2)nn1)S(=O)(=O)c1ccc(F)cc1Br	nt	nt	10	nt	nt	nt	nt
Cc1cccn2c(=O)c3cc(C(N)=S)c(=N)n(CCCN4CCOCC4)c3nc12	-119	57*	-42	-1	-3	56*	55*
CC1C=CC=CCCC=CC=CC=CC=CC(OC2O[C@H](C)[C@@H](O)[C@H](N)[C@@H]2O)CC(O)C(C(=O)O)C(O)CC(=O)CC(O)C(O)CCC(O)CC(O)CC(O)CC(=O)OC(C)C(C)C1O (stereo partly specified)	nt	nt	-6	nt	nt	nt	nt
CCCCc1c(-c2ccccc2OC)ncn1Cc1ccccc1Cl	nt	nt	27	nt	nt	nt	nt
Cc1cccc(C(=O)Nc2nc3ncccn3c2-c2ccccc2)c1	nt	nt	-21	nt	nt	nt	nt
CN1C(=O)C[C@@](C#N)(C(=O)Nc2nc3ccc(F)cc3s2)[C@H]1c1ccccc1	nt	nt	-6	nt	nt	nt	nt
COC(=O)C1=CN(Cc2ccc(OC)cc2)C=C(C(=O)OC)C1c1cccs1	-6	71*	-46	-2	-3	7	7
CC(=NN1CCN(Cc2ccccc2Cl)CC1)c1ccc(O)cc1	nt	nt	15	nt	nt	nt	nt
O=C(c1cc2c(ccc3ccccc32)oc1=O)N1CCN(CCO)CC1	-27	53*	-71	26	5	63*	62*
CCOC(=O)Nc1nnc(/C=C/c2ccc(OC)cc2)s1	-2	33*	9	36*	22	-3	-7
CCOC(=O)Cn1cc(Cn2c3ccccc3c(=O)n2C(C)C)nn1	nt	69*	-23	nt	nt	8	1
COc1ccc2c(COC(=O)CNS(=O)(=O)c3ccc(C)c(C)c3)cc(=O)oc2c1	nt	73*	-61	11	-13	31*	28*
COc1cccc(Cn2c3ccc(NC(=O)Cc4ccccc4C)cc3c(=O)n2C)c1	nt	89*	-86	3	nt	+	+
CCOC(=O)c1nn(-c2ccc(C)c(C)c2)c(=O)c2c(N)scc12	nt	-1	20	8	3	nt	nt
CNc1ccccc1C(=O)OC(C)C(=O)Nc1ccc(S(=O)(=O)N2CCCC2)cc1 (stereo unspecified)	nt	39*	-48	-1	3	-2	-4
CCOc1ccc2nc(N3CCOCC3)nc(C)c2c1	-234	51*	-62	15	-2	131*	109*
COc1ccc(C(O)c2nc(-c3cncnc3)cs2)cc1 (stereo unspecified)	nt	7	-2	14	nt	nt	nt
CC1(C(=O)NCC2CC2)Cc2c(-c3cccc(C(N)=O)c3)ccnc2O1 (stereo unspecified)	nt	1	-5	7	nt	nt	nt
O=C(NC(=S)Nc1ccccc1N1CCCCC1)c1cccs1	18	-4	2	1	45	nt	nt
